Data from PubChem BioAssay (Tox21).
Unmarked numbers belong to inactive results. Records with an inconclusive call do not appear. A call without a number means that no potency is given here. The source made the active and inactive calls. Unless noted, the call rests on the fitted dose curve.

Columns and labels:
[1] = Nuclear factor erythroid 2-related factor 2/antioxidant responsive element (Nrf2/ARE) small molecule agonists: qHTS cell viability counter screen in human keratinocytes (AID 1919968; active means well fitted cell-killing curve with a large enough effect in the repeat runs; further: nearly all actives have a fitted effect of over 55% in size; further: potency means the concentration at half of the fitted maximal effect)
In short: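 CellTiter-Fluor fluorescence, read 1 h after reagent, gave viability in the same wells as the ARE-luciferase assay. KeratinoSens cells (1,500/well) had 23 h compound exposure at 37 C/5% CO2 following 5 h plating.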

[2] = Nuclear factor erythroid 2-related factor 2/antioxidant responsive element (Nrf2/ARE) small molecule agonists: luciferase reporter gene qHTS assay in human keratinocytes (AID 1919969); further: nearly all actives have a fitted effect of over 35% in size
[3] = molecular target: Gonadotropin-releasing hormone receptor (Homo sapiens) (UniProt P30968); test: Human gonadotropin-releasing hormone receptor (GnRHR) small molecule agonists, calcium flux assay in GnRHR-HEK293 cells (AID 1920063); further: nearly all actives have a fitted effect of over 35% in size
In short: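 Agonist mode: compounds at 15 concentrations, in triplicate, went onto calcium dye-loaded GnRHR-HEK293 cells. Intracellular calcium was then followed as 480/540 nm fluorescence at 1 s intervals over 3 min.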

[4] = G protein-coupled receptor (GPCR) small molecule agonists, calcium flux assay: HEK293 wild type cell line counter screen (AID 1920065)
In short: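 Calcium flux counter screen: compound added in agonist mode at 15 concentrations in triplicate to dye-loaded parental HEK293 cells. Fluorescence (480/540) read kinetically for 3 min; ATP served as positive control.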

[5] = p53 small molecule agonists, cell-based qHTS assay with human liver microsomes (AID 1963577);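 further: p53 response element beta-lactamase reporter cells with liver microsomes plus NADPH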
In short: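 With metabolic activation: human liver microsomes (0.5 mg/mL final) plus NADPH (0.5 mg/mL final) added alongside compounds to p53RE-bla cells; 16 h 37 C exposure; beta-lactamase read by LiveBLAzer fluorescence.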

[6] = p53 small molecule agonists, cell-based qHTS assay with rat liver microsomes (AID 1963578)
In short: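 Metabolic activation by rat liver microsomes and NADPH, each 0.5 mg/mL final, added right after compounds to p53RE-bla reporter cells (4,000/well, plated 5 h earlier). 16 h at 37 C, then LiveBLAzer substrate for 2 h at room temperature in the dark; fluorescence read-out.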

[7] = p53 small molecule agonists, cell-based qHTS assay with rat liver microsomes: qHTS cell viability counter screen (AID 1963580); further: nearly all actives have a fitted effect of over 45% in size
In short: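 After the beta-lactamase ratio was read, CellTiter-Glo was added to the same wells and luminescence measured at 30 min; cells had been treated 16 h at 37 C with compounds, rat liver microsomes and NADPH (0.5 mg/mL final each).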

[8] = p53 small molecule agonists, cell-based qHTS assay: qHTS cell viability counter screen (AID 1963581); further: nearly all actives have a fitted effect of over 45% in size
In short: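 Counter screen read by CellTiter-Glo luminescence (ATP content, 30 min at room temperature), run in the same wells as the beta-lactamase reporter read. HCT-116 p53RE-bla cells saw compounds for 16 h at 37 C.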

[9] = p53 small molecule agonists, cell-based qHTS assay (AID 1963582; active means well fitted activation curve with a large enough effect in the signal ratio in the repeat runs, not every such curve was filed as active; the % refers to the signal ratio)
In short: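 Read-out is beta-lactamase FRET fluorescence after 2 h at room temperature with LiveBLAzer B/G substrate. p53 response element-bla cells were treated 16 h at 37 C with compounds in DMSO, added 5 h after seeding.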

[10] = cAMP Responsive Elements (CRE) small molecule agonists, cell-based qHTS assay (AID 1963590)
In short: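 Agonist mode: compound added to CRE-bla HEK 293T cells (2,000/well, 18 h after plating) for 3 h at 37 C/5% CO2. Reporter activity detected via FRET beta-lactamase substrate, 2 h room-temperature loading.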

[11] = cAMP Responsive Elements (CRE) small molecule antagonists, cell-based qHTS assay (AID 1963591; active means well fitted inhibition curve with a large enough effect in the signal ratio in the repeat runs, not every such curve was filed as active; the % refers to the signal ratio; further: potency means the concentration at half of the fitted maximal effect)
In short: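 Antagonist mode: compounds are added alongside the adenylyl cyclase activator NKH477 (0.25 uM final) to CRE-bla HEK293T cells for 3 h. LiveBLAzer FRET substrate, 2 h at room temperature, reports bla expression.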

[12] = molecular target: D(2) dopamine receptor (Homo sapiens) (UniProt P14416); test: Dopamine D2 receptor (DRD2) small molecule agonists, cell-based qHTS assay (AID 1963594); further: nearly all actives have a fitted effect of over 35% in size
In short: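 HEK293 cells stably expressing human DRD2, pre-treated with PDE inhibitor Ro20-1724 (0.1 mM final) and compound 10 min at room temperature, then stimulated with NKH477 (200nM […]) for 30 min. cAMP read by HTRF (665/620 nm).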

[13] = p53 small molecule agonists, cell-based qHTS assay with human liver microsomes: qHTS cell viability counter screen (AID 1963579); further: nearly all actives have a fitted effect of over 45% in size; further: potency means the concentration at half of the fitted maximal effect
In short: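 Metabolic activation used human liver microsomes and NADPH, both 0.5 mg/mL final, over 16 hours at 37 C on p53RE-bla cells (4,000/well). Cytotoxicity measured by CellTiter-Glo luminescence, 30 min at room temperature.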

[14] = molecular target: 5-hydroxytryptamine receptor 2A (Homo sapiens) (UniProt P28223); test: 5-hydroxytryptamine receptor 2A (HTR2A) small molecule antagonists, cell-based qHTS assay (AID 1963586); further: nearly all actives have a fitted effect of over 45% in size; further: potency means the concentration at half of the fitted maximal effect
In short: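 CHO cells stably expressing human HTR2A were plated for 18 h at 37 C, then loaded with calcium dye for 1 h. Compounds were preincubated 5 min at room temperature before DOI (4 nM solution) was added. Kinetic fluorescence was read for 3 min.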

[15] = molecular target: Muscarinic acetylcholine receptor M1 (Homo sapiens) (UniProt P11229); test: Cholinergic receptor muscarinic 1 (CHRM1) small molecule antagonists, cell-based qHTS assay (AID 1963588); further: nearly all actives have a fitted effect of over 40% in size; further: potency means the concentration at half of the fitted maximal effect
In short: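 Compounds were tested at 15 concentrations in three independent runs. Dye-loaded CHRM1-CHO cells were exposed 5 min at room temperature before stimulation by acetylcholine added at 50nM. Intracellular calcium was read kinetically on FDSS for 3 min.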

[16] = molecular target: Muscarinic acetylcholine receptor M1 (Homo sapiens) (UniProt P11229); test: Cholinergic receptor muscarinic 1 (CHRM1) small molecule agonists, cell-based qHTS assay (AID 1963589); further: nearly all actives have a fitted effect of over 35% in size
In short: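 Agonist-mode calcium-flux screen: compounds at 15 concentrations, three independent runs, were pin-transferred onto dye-loaded human CHRM1-CHO cells. Fluorescence was then recorded kinetically every second over minutes.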

[17] = molecular target: Beta-2 adrenergic receptor (Homo sapiens) (UniProt P07550); test: Adrenergic beta2 receptor (ADRB2) small molecule antagonists, cell-based qHTS assay (AID 1963592); further: series mostly up to about 92 µM; nearly all actives have a fitted effect of over 50% in size
In short: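 Assay format: CHO-ADRB2 cells, 18-20hr seeding at 37C/5% CO2, then compound plus 1nM isoproterenol agonist mix for 0.5hr RT. Homogeneous time-resolved fluorescence cAMP detection after 1hr, expressed as 665/615 nm ratio.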

[18] = molecular target: 5-hydroxytryptamine receptor 2A (Homo sapiens) (UniProt P28223); test: 5-hydroxytryptamine receptor 2A (HTR2A) small molecule agonists, cell-based qHTS assay (AID 1963587); further: nearly all actives have a fitted effect of over 30% in size
In short: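 CHO cells stably expressing human HTR2A, plated 18 h, loaded with calcium dye 1 h at 37 C. Agonist mode: compounds added and intracellular calcium fluorescence recorded kinetically for 2 min at 1 sec intervals.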

[19] = molecular target: D(2) dopamine receptor (Homo sapiens) (UniProt P14416); test: Dopamine D2 receptor (DRD2) small molecule antagonists, cell-based qHTS assay (AID 1963595; active means well fitted inhibition curve with a large enough effect in the signal ratio in the repeat runs, with a control signal flat; the % refers to the signal ratio)
In short: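 DRD2-HEK293; 0.1 mM Ro20-1724; cpd 10 min RT; NKH477 200 nM + quinpirole 12 nM, 30 min RT; HTRF cAMP (cAMP-d2/anti-cAMP cryptate), 665/620 nm ratio after 1 h.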

[20] = molecular target: Beta-2 adrenergic receptor (Homo sapiens) (UniProt P07550); test: Adrenergic beta2 receptor (ADRB2) small molecule agonists, cell-based qHTS assay (AID 1963593);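 further: CHO cells stably overexpressing human ADRB2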
In short: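 CHO cells stably over-expressing ADRB2 were plated overnight at 37C, then dosed with compounds plus a stimulation mix containing 100uM IBMX and 25uM Ro-20-1724 for 0.5hr at room temperature. cAMP was measured by HTRF competition, 1hr.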

Sequence of D(2) dopamine receptor (Homo sapiens) (P14416 whole entry, looked up): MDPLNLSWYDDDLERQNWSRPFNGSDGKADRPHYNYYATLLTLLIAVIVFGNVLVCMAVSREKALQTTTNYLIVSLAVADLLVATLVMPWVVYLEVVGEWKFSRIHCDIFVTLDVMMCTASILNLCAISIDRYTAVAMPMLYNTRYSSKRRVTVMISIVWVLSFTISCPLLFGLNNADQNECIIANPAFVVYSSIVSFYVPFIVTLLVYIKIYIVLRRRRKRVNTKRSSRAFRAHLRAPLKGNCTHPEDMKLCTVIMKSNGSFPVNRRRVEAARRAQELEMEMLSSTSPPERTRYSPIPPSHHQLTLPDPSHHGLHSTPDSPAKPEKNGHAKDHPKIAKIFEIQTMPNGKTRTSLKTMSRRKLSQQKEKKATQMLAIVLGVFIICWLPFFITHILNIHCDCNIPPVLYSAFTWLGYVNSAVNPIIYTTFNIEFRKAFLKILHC
Sequence of Beta-2 adrenergic receptor (Homo sapiens) (P07550 whole entry, looked up): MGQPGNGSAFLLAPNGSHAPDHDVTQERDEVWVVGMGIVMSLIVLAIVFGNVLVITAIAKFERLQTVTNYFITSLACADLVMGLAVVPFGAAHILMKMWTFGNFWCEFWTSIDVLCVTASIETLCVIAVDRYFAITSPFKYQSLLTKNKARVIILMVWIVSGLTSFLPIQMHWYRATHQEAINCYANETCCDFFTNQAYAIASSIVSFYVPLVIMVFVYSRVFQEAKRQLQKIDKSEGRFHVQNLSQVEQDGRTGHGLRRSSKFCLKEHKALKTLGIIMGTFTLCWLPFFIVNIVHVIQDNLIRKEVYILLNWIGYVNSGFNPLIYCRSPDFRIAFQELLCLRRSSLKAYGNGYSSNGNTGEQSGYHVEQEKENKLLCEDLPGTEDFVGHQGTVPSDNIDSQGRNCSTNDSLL
Sequence of Muscarinic acetylcholine receptor M1 (Homo sapiens) (P11229 whole entry, looked up): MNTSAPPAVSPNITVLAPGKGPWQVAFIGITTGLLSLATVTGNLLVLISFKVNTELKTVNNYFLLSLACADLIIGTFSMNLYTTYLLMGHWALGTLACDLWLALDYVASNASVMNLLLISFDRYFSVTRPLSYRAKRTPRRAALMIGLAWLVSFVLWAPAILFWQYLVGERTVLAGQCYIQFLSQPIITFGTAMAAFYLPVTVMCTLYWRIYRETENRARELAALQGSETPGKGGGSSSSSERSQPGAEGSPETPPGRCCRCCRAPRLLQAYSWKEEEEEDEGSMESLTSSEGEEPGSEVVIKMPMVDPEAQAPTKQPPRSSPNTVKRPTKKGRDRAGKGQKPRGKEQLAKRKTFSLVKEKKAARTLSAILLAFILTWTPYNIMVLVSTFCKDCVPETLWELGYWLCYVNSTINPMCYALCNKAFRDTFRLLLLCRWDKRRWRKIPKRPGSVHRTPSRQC
Sequence of 5-hydroxytryptamine receptor 2A (Homo sapiens) (P28223 whole entry, looked up): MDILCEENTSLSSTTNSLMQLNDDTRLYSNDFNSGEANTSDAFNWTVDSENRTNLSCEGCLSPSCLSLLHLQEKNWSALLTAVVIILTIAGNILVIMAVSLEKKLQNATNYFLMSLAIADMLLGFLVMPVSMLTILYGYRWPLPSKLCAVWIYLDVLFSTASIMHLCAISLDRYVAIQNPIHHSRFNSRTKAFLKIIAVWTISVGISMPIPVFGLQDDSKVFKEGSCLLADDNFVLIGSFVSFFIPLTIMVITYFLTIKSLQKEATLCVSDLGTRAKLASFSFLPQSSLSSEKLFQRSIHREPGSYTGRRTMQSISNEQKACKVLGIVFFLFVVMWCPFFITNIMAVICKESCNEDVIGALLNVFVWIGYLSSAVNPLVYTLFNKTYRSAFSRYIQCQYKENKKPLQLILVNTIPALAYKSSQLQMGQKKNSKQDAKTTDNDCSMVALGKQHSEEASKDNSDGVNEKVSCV
Sequence of Gonadotropin-releasing hormone receptor (Homo sapiens) (P30968 whole entry, looked up): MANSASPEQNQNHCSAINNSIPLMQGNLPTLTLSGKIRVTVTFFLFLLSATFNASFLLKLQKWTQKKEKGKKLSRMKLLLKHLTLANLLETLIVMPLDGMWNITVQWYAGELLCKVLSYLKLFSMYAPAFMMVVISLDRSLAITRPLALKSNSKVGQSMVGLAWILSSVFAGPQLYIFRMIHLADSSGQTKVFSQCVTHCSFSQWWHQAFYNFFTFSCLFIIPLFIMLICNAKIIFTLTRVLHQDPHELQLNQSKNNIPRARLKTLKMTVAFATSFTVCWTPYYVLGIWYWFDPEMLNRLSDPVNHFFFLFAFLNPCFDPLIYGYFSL

O=C(CCCN1CCC(O)(c2ccc(Br)cc2)CC1)c1ccc(F)cc1
Potency [1]: inactive | Potency [2]: inactive | Potency [3]: inactive | outcome [4]: inactive | Potency [5]: inactive | Potency [6]: inactive | Potency [7]: inactive | Potency [8]: inactive | Potency [9]: inactive | Potency [10]: inactive | Potency [11]: inactive | Potency [12]: inactive

CCCCCCCCCOC(=O)c1ccc(O)cc1
Potency [1]: 26.9 µM (active) | Potency [2]: inactive | Potency [3]: inactive | outcome [4]: inactive | Potency [5]: inactive | Potency [6]: inactive | Potency [13]: 18 µM (active) | Potency [7]: inactive | Potency [14]: inactive | Potency [15]: inactive | Potency [16]: inactive | Potency [10]: inactive | Potency [11]: 21.4 µM (active) | Potency [17]: inactive | Potency [12]: inactive

CCCCCCCCCCc1ccccc1
Potency [1]: inactive | Potency [2]: inactive | Potency [3]: inactive | outcome [4]: inactive | Potency [5]: inactive | Potency [13]: inactive | Potency [7]: inactive | Potency [8]: inactive | Potency [9]: inactive | Potency [14]: inactive | Potency [18]: inactive | Potency [15]: inactive | Potency [10]: inactive | Potency [11]: inactive | Potency [17]: inactive | Potency [19]: inactive

CC[C@@]1(O)C(=O)OCc2c1cc1n(c2=O)Cc2c-1nc1ccccc1c2/C=N/OC(C)(C)C
Potency [1]: inactive | Potency [2]: inactive | Potency [3]: inactive | outcome [4]: inactive | Potency [5]: inactive | Potency [6]: inactive | Potency [7]: inactive | Potency [8]: inactive | Potency [14]: 5.79 µM (active) | Potency [18]: inactive | Potency [15]: 20.5 µM (active) | Potency [16]: inactive | Potency [17]: inactive | Potency [19]: inactive

CCCN(CCC)C(=O)C(CCC(=O)O)NC(=O)c1ccccc1 (stereo not given)
Potency [1]: inactive | Potency [2]: inactive | Potency [3]: inactive | outcome [4]: inactive | Potency [5]: inactive | Potency [6]: inactive | Potency [13]: inactive | Potency [7]: inactive | Potency [9]: inactive | Potency [10]: inactive | Potency [11]: inactive | Potency [20]: inactive | Potency [19]: inactive

CC[C@@H](CO)NCCN[C@@H](CC)CO
Potency [1]: inactive | Potency [2]: inactive | Potency [3]: inactive | outcome [4]: inactive | Potency [5]: inactive | Potency [6]: inactive | Potency [7]: inactive | Potency [8]: inactive | Potency [9]: inactive | Potency [10]: inactive | Potency [11]: inactive | Potency [17]: inactive | Potency [19]: inactive

CC(=O)C(C)=O
Potency [1]: inactive | Potency [2]: inactive | Potency [3]: inactive | outcome [4]: inactive | Potency [5]: inactive | Potency [6]: inactive | Potency [13]: inactive | Potency [8]: inactive | Potency [9]: inactive | Potency [14]: inactive | Potency [18]: inactive | Potency [15]: inactive | Potency [16]: inactive | Potency [10]: inactive | Potency [11]: inactive | Potency [17]: inactive | Potency [12]: inactive | Potency [19]: inactive

CCNC(=O)NCCCOc1cccc(CN2CCCCC2)c1
Potency [1]: inactive | Potency [2]: inactive | Potency [3]: inactive | outcome [4]: inactive | Potency [5]: inactive | Potency [6]: inactive | Potency [13]: inactive | Potency [7]: inactive | Potency [9]: inactive | Potency [14]: inactive | Potency [18]: inactive | Potency [15]: inactive | Potency [16]: inactive | Potency [10]: inactive | Potency [11]: inactive | Potency [19]: inactive

COc1cc2c3cc1Oc1cc(ccc1O)C[C@@H]1c4c(cc(OC)c(O)c4Oc4ccc(cc4)C[C@@H]3N(C)CC2)CC[N+]1(C)C
Potency [1]: inactive | Potency [2]: inactive | Potency [3]: inactive | outcome [4]: inactive | Potency [5]: inactive | Potency [6]: inactive | Potency [13]: inactive | Potency [8]: inactive | Potency [9]: inactive | Potency [10]: inactive | Potency [20]: inactive | Potency [12]: inactive | Potency [19]: inactive
